Laboratory results published in PubChem BioAssay AID2501 (Southern Research Specialized Biocontainment Screening …, 2010).
Screen size: about 2,200 compounds; about 1,200 (55%) were called active. The set was probably picked from earlier hits. Some of the results follow. A number with no mark means an inactive call. No cut-off is given here; in the data, nearly all actives have IC50 up to about 92 µM.

Assay: counter assay for TAg ATPase ADP read-out – biochemical, ADP-Hunter, fluorescence, counter-screen (AID 2501);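 note: purified T antigen ATPase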;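 for inhibition: 0% = enzyme with vehicle and 100% = reference inhibitor wells; higher means more inhibition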
Settings: series mostly up to 100 µM; inhibition: at the top concentration

| Structure (SMILES) | IC50 | inhibition |
| --- | --- | --- |
| CC(C)c1ccc(C2CC(=O)N3CN(C)CSC3=C2C#N)cc1 (stereo not given) | – | 13.5% |
| Cc1ccc(C2C(C#N)=C(N)Oc3c2oc(CO)cc3=O)o1 (stereo not given) | – | -65.8% |
| Cc1ccc(NC(NC(=O)Cc2ccccc2)C(Cl)(Cl)Cl)cc1 (stereo not given) | – | -24.6% |
| O=C(NC(=O)c1cnccc1C(F)(F)F)Nc1ccccc1 | – | -24.9% |
| COc1ccc(-c2nc(O)c3cnccn23)cc1 | 6.67 µM (active) | – |
| NC(=O)c1ccc(N2CCN(c3ccc(O)cc3)CC2)c([N+](=O)[O-])c1 | 7.83 µM (active) | – |
| Cc1ccc(C)c(-c2nc3ccc(N)cc3[nH]2)c1 | 4.86 µM (active) | – |
| COc1ccc(CCNc2ccc(C(CC(N)=O)NC(=O)Cc3ccc(Br)cc3)cc2[N+](=O)[O-])cc1 (stereo not given) | – | -20% |
| CN(C)c1oc(-c2ccccc2[N+](=O)[O-])nc1C#N | – | -16.3% |
| CCOc1ccc(NCc2cccn2-c2nnc(N3CCC(C(=O)NCCCN4CC(C)CC(C)C4)CC3)s2)cc1 (stereo not given) | 7.15 µM (active) | – |
| CC(=O)Nc1ccc(S(=O)(=O)Nc2nc3ccccc3nc2Nc2ccc(O)cc2)cc1 | 7.76 µM (active) | – |
| Nc1ccccc1-c1nc2ccccc2s1 | – | -0.48% |
| Cc1ccc(S(=O)(=O)N2CCOCC2)cc1NC(=O)CN1CCN(c2ccc(O)cc2)CC1 | 5.44 µM (active) | – |
| CN(C)C=NC1=NN(c2cccc(C(F)(F)F)c2)CC1 | 5.93 µM (active) | – |
| CCC(C)[C@H](N)c1nnc(SCC(=O)Nc2cccc(Cl)c2)o1 (stereo not given in full) | – | -16.3% |
| O=C(N/N=C/c1ccc(O)c(O)c1)c1cc(-c2ccccc2)nc2ccccc12 | 36 µM (active) | – |
| O=C(Nc1cccc2c1CCCC2)c1ccccc1Cl | – | -13.3% |
| CC(C)(C)NC(=O)NC(=O)CN1CCN(c2ccc(O)cc2)CC1 | 4.89 µM (active) | – |
| CCOC(=O)N1[C@@H]2C=C(C)[C@@H]2[C@@H]2[C@@H](C)C(=O)N21 | – | 12% |
| CCOc1ccc(NCc2cccn2-c2nnc(N3CCC(C(=O)NCCCN4CCCCC4CC)CC3)s2)cc1 (stereo not given) | 5.76 µM (active) | – |
| Cc1cc(SCC(=O)c2ccccc2)nc(C)n1 | – | 16.8% |
| CCCc1cc(C(N)=O)c(NC(=O)c2ccoc2C)s1 | – | 15.3% |
| N#C/C(=C\c1ccc(O)c(O)c1)C(=O)c1ccc(O)c(O)c1 | 3.24 µM (active) | – |
| O=C1CCCC(O)=C1C=Nc1ccc(O)cc1 | 4.6 µM (active) | – |
| CC(=O)N1N=C(c2ccc(C)cc2)CC1c1ccco1 (stereo not given) | – | 27.2% |
| O=C(CC1SC(=O)NC1=O)Oc1ccc(/C=N/NC(=O)c2ccccc2O)cc1 (stereo not given) | 50.6 µM (active) | – |
| COc1cc(C(=O)N/N=C(\C)Cn2nc([N+](=O)[O-])cc2C)ccc1O | 16.1 µM (active) | – |

| Structure (SMILES) | IC50 | inhibition |
| --- | --- | --- |
| Cc1nnc(C)c2c(C)n(-c3ccc4ncccc4c3)c(C)c12 | – | -11.1% |
| COc1cnc(-c2ccccn2)nc1Oc1ccc(Cl)c2ccccc12 | – | -37.7% |
| COc1ccccc1-n1c(-c2cc(-c3ccco3)[nH]n2)n[nH]c1=S | – | 27.2% |
| COc1cc(/C=C/C(=O)OCC(=O)N2CC(=O)Nc3ccccc32)ccc1O | 6.1 µM (active) | – |
| Nc1nc2ccc(O)cc2s1 | 2.36 µM (active) | – |
| Cc1ccc2c(c1)C1C=CCC1C(C(=O)O)N2 (stereo not given) | – | -35.9% |
| O=c1[nH]c2cc3c(cc2cc1CN(Cc1cccnc1)Cc1nnnn1Cc1ccco1)OCCO3 | – | -30.1% |
| Cc1cc(/C=N/NC(=O)C(O)(c2ccccc2)c2ccccc2)c(C)n1-c1cccc(C(=O)O)c1 | – | -36.7% |
| O=C(COc1ccc2ccccc2c1)Nc1ccc(Cc2ccncc2)cc1 | – | -35.1% |
| COc1ccc(CCNC(=O)CSc2nncs2)cc1 | – | -4.58% |
| COc1cc(/C=N/NC(=O)c2nnn(-c3nonc3N)c2-c2cccs2)ccc1O | 3.94 µM (active) | – |
| CC(/C=N/n1c(-c2ccncc2)n[nH]c1=S)=C\c1ccco1 | 44.3 µM (active) | – |
| CCN1/C(=C/C=C/c2sc3ccccc3[n+]2CC)Sc2ccccc21 | – | 12.2% [at 50 µM] |
| COc1ccc(OC)c(CCNC(=O)Cn2sc3nc(C)cc(C)c3c2=O)c1 | – | 11.8% |
| O=S(=O)(c1cccs1)N1CCN(c2ccc(O)cc2)CC1 | 5.21 µM (active) | – |
| CC(=O)Nc1ccc(NC(=O)C(C)N2CCN(S(=O)(=O)c3ccc(C)cc3)CC2)cc1 (stereo not given) | – | -33.8% |
| CC1=NN(c2nc(-c3ccc(C#N)cc3)cs2)C(=O)C1 | – | -10.8% |
| O=C(O)CC(CCc1ccccc1)OC1OC(CO)C(O)C(O)C1O (stereo not given) | – | 18.6% |
| O=C(NC(=S)Nc1ccc(O)cc1)c1cncc(Br)c1 | 3.94 µM (active) | – |
| COc1ccc2c(c1OC)C(=O)N1c3ccccc3N=C(c3ccc([N+](=O)[O-])cc3)CC21 (stereo not given) | – | -23.3% |
| N=C1/C(=C\c2ccc(Br)o2)C(=O)N=C2SC(CC(=O)N3CCCCC3)=NN12 | – | 0.15% |
| CSc1nc(O)c(C(c2ccc(OC(C)C)cc2)c2c(O)nc(SC)[nH]c2=O)c(=O)[nH]1 | – | -0.04% |
| CCS(=O)(=O)N1CCC(C(=O)NCCN2CCOCC2)CC1 | – | 20.6% [at 50 µM] |
| COc1cc(/C=N/NC(=O)c2ccccc2O)ccc1OC(=O)CC1SC(=O)NC1=O (stereo not given) | 33.4 µM (active) | – |
| O=C(O)C1Nc2ccc(OC(F)(F)F)cc2C2C=CCC12 (stereo not given) | – | 23% |
| CCn1c(SCC(=O)Nc2ccc(N(C)C)cc2)nnc1C1CC1 | 5.16 µM (active) | – |
| Nc1ccc(-c2nc3c(Cl)c(N)ccc3[nH]2)cc1 | 3.24 µM (active) | – |

| Structure (SMILES) | IC50 | inhibition |
| --- | --- | --- |
| CC1(C)OC(=O)C(=NNc2ccc(O)cc2)C(=O)O1 | 3.09 µM (active) | – |
| COc1cc(/C=N/NC(=O)c2ccc3nc[nH]c3c2)ccc1O | 5.28 µM (active) | – |
| CN(C)c1ccc(NC(=O)COC(=O)Cn2nnc3ccccc32)cc1 | 4.51 µM (active) | – |
| Nc1c(/C=C2/C=CC(=O)C(O)=C2)c(=O)nc2sc(CC(=O)N3CCCC3)nn12 | 8.26 µM (active) | – |
| Cc1ccccc1Nc1c(-c2ccccn2)nc2ccccn12 | 10.9 µM (active) | – |
| N#CC1=C(N)n2c(s/c(=C\c3ccco3)c2=O)=C(C#N)C1c1ccco1 (stereo not given) | – | 5.17% |
| COc1ccc(-n2c(=O)c3c4c(sc3n3c(=S)[nH]nc23)COC(C(C)C)C4)cc1 (stereo not given) | 16.3 µM (active) | – |
| CCC(C)(C)n1nnnc1C(c1ccc2ncccc2c1)N1CCN(c2ccc(O)cc2)CC1 (stereo not given) | 5.17 µM (active) | – |
| CC1(C)Nc2ccc(O)cc2-c2c1ssc2=S | 14.6 µM (active) | – |
| COc1cc(/C=N/NS(=O)(=O)c2ccc(Br)cc2)ccc1O | 14.6 µM (active) | – |
| CCOC(=O)C1CCCN(C(=O)Cn2sc3nc(C)cc(C)c3c2=O)C1 (stereo not given) | – | 20.5% |
| O=C(O)CCC(=O)Nc1ccc(SSc2ccc(NC(=O)CCC(=O)O)cc2)cc1 | – | -10.5% |
| Oc1ccc2c(c1)oc1cc(O)ccc12 | 4.05 µM (active) | – |
| O=C(N/N=C/c1ccc(O)cc1)c1csc2ccccc12 | 4.27 µM (active) | – |
| C=CCOc1ccc(CNc2ccc3[nH]c(=O)[nH]c3c2)cc1OCC | 3.26 µM (active) | – |
| CN(C)S(=O)(=O)c1cccc(-n2sc3ccccc3c2=O)c1 | 8.98 µM (active) | – |
| COc1cccc(/C=N/n2c(-c3cc(C)[nH]n3)n[nH]c2=S)c1O | 13.2 µM (active) | – |
| Nc1ccc(-n2nncc2-c2ccc(Cl)cc2)cc1 | – | 28.3% |
| O=C(N/N=C/c1ccc(O)cc1O)/C(=C/c1ccccc1)CCO | 11.2 µM (active) | – |
| CCOc1cc(/C=N/Nc2ncnc(Cl)c2N)ccc1O | 3.29 µM (active) | – |
| COc1ccc(OC)c(/C=N/NC(=O)CCc2ccc(O)c(O)c2)c1 | 40.4 µM (active) | – |
| COc1c2ccoc2nc2c(OC)c(O)ccc12 | 11.5 µM (active) | – |
| O=C(c1cccs1)N1CCN(C(=O)C2CCCO2)CC1 (stereo not given) | – | 18.1% |
| COc1cc(/C=N/NC(=S)Nc2cccc(C(=O)O)c2)ccc1O | 2.66 µM (active) | – |
| C(=Nc1ccc(Nc2ccccc2)cc1)c1ccc2ccccc2c1 | 6.4 µM (active) | – |
| O=S1(=O)N=C(Nc2ccc(O)cc2)c2ccccc21 | 3.57 µM (active) | – |
| Cc1nc(C)c(-c2csc(Nc3ccc(N)cc3)n2)s1 | 7.48 µM (active) | – |

| Structure (SMILES) | IC50 | inhibition |
| --- | --- | --- |
| O=Cc1sc(=O)n(Cc2cccc(C(=O)O)c2)c1Cl | – | 24.6% |
| Cc1ccc(C(=O)N(Cc2ccc3c(c2)OCO3)Cc2nc3ccccc3c(=O)[nH]2)cc1 | – | 9.42% |
| COc1cccc(-n2c(SCc3cc(=O)oc4cc(O)c(O)cc34)nc3ccccc3c2=O)c1 | 49.8 µM (active) | – |
| CCOC(=O)c1c(C)n(C)c2ccc(OCC(O)CN(CC)CC)cc12 (stereo not given) | – | -25.9% |
| S=c1nc[nH]c2nc[nH]c12 | – | 23.4% |
| COc1ccccc1NC(=O)c1c(NC(=O)CCC(=O)O)sc2c1CCCCC2 | – | 11.2% |
| C/C=C/c1cc(CN2CCN(c3ccc(OC)cc3)CC2)c(O)c(OC)c1 | 32.1 µM (active) | – |
| Cc1nc(-c2ccc(O)c(O)c2)cs1 | 6.64 µM (active) | – |
| O=C(N/N=C/c1ccc(OC(=O)c2ccco2)cc1)c1ccc[n+]([O-])c1 | 41.7 µM (active) | – |
| COc1cc(/C=C/C(=O)OCC(=O)Nc2ccc(S(N)(=O)=O)cc2)ccc1O | 12.2 µM (active) | – |
| COc1ccc(N=Nc2c(N)n[nH]c2N)cc1 | 6.12 µM (active) | – |
| Cc1cc(C)nc(SSc2nc(C)cc(C)n2)n1 | – | -11% |
| O=C(CCN1C(=O)C2CCCCC2C1=O)N1CCN(S(=O)(=O)c2cccc(F)c2)CC1 (stereo not given) | – | -19.8% |
| COc1cc(/C=N/NC(=O)c2cnccn2)ccc1O | 3.09 µM (active) | – |
| Oc1ccc(N=Cc2ccc(O)c(O)c2)cc1 | 2.65 µM (active) | – |
| COc1cc(/C=C2\S/C(=N/S(=O)(=O)c3ccc(C)cc3)NC2=O)c([N+](=O)[O-])cc1OC | – | -14.9% |
| C/C(=N\NC(=O)CSCc1ccc([N+](=O)[O-])cc1)c1ccccc1 | – | -42.9% |
| COc1ccc(C(=O)Nc2ccc(O)c3ccccc23)cc1 | 13.1 µM (active) | – |
| C=CCc1cccc2cc(C(=O)Nc3ccc(S(=O)(=O)Nc4nnc(CC)s4)cc3)c(=O)oc12 | – | -26.6% |
| Cc1nnc(NC(=O)c2cc(-c3ccco3)nc3ccccc23)s1 | – | -14.3% |
| CCOc1cc(/C=C2\N=C3CCCCCN3C2=O)ccc1O | 5.66 µM (active) | – |
| CCCSc1nc(O)c(C(c2ccc(OC)c(O)c2)c2c(O)nc(SCCC)n(C)c2=O)c(=O)n1C | – | -8.35% |
| CN(C)C(=S)Nc1ccc(N2CCOCC2)cc1 | 2.52 µM (active) | – |
| O=C(NO)c1ccc(C(=O)N(C2CCCCC2)C2CCCCC2)cc1 | – | 18.3% |
